Source: PubChem
HIF-2a block = HIF-2a reporter inhibitors, primary screen, luminescence, 786-0 RCC cells; 786-0 RCC cells HIF-2a reporter, luciferase luminescence, overnight; inhibition, % at 18.8 µM; actives 0.72% (n = 360,000); AID 624352, 2012;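 active = inhibition of the luminescence signal of 40% or more relative to plate controls, in a single-dose primary screen at 18.75 µM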
KKLEB cytotox = cytotoxicity in KKLEB CF airway cells, primary screen, cytotoxicity control for CF NF-kB inhibitor project, cell-based, uHTS, fluorescence assay plates. KKLEB CF airway cells viability, ATPlite luminescence, overnight; stronger effect = lower value; cells stimulated with P. aeruginosa culture filtrate. activity change (cytotoxicity), % at 5 µM. actives 0.36% (n = 360,000);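 active = corrected activity change at or below -50% at 5 µM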
Shn3 3UTR inh = reduction of Shn3 3'UTR firefly luciferase signal, primary screen, Schnurri-3 inhibitor project, cell-based, Clone20 osteoblasts, set 2; actives 0.52% (n = 360,000); AID 588674, 2011; inhibition, % at 12.5 µM; Clone20 osteoblast Shn3 3'UTR firefly luciferase, 24 h;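 active = mean inhibition of at least 75% with every replicate also reaching 75%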
CF NFkB block = inhibitors of PAF-induced NF-kB signaling, primary screen, cell-based, GFP fluorescence, uHTS; KKLEB NF-kB-GFP reporter, GFP fluorescence overnight; inhibition, % at 5 µM; actives 0.86% (n = 360,000); AID 588850, 2011;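 active = at least 50% inhibition at 5 µM, scaled per plate between neutral and stimulator controls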;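 note: PAF is a Pseudomonas aeruginosa culture filtrate used as stimulus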
Peg3 promoter = Peg3 promoter-driven luciferase inhibitors, primary screen, cell-based, HeLa, luciferase luminescence | inhibition, % at 20 µM | actives 1.7% (n = 360,000) | AID 588405, 2011 | HeLa PEG-Prom luciferase reporter, overnight;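 active = inhibition of at least 50% at 20 µM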
Mdm2 MdmX conf = retested Mdm2-MdmX interaction blockers, confirmation, cell-based, luminescence, single concentration, set 2; AID 504601, 2011; actives 99% (n = 740); shares compounds with HIF-2a block; inhibition, % at 8 µM; SaOS-2 split-luciferase Mdm2/MdmX complementation;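 active = mean inhibition of the luminescence signal across two replicates at or above 26 percent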
HIF-2a inh conf = HIF-2a reporter inhibitor retest, confirmation, luminescence, 786-0 RCC cells. inhibition, % at 18.8 µM. AID 651580, 2012. actives 56% (n = 1,800). HIF-2a luciferase reporter luminescence, overnight. shares compounds with HIF-2a block;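 active = mean inhibition across four replicates of at least 40 percent at the single tested concentration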
HIF-1a counter = HIF-1a luciferase reporter signal reduction – MiaPaCa-2 cells, single concentration, counter-screen for HIF-2a inhibitor project, confirmation. shares compounds with HIF-2a block. MiaPaCa-2 HIF-1a luciferase reporter, desferoxamine, overnight. inhibition, % at 18.8 µM. actives 72% (n = 1,800). AID 651589, 2012;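 active = mean inhibition of the reporter signal across four replicates at the single tested dose of 50% or more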
Numbers stand for hits; i = inactive; ? = inconclusive; nt = no result given. Shown are actives, neighbours in structure and some others; about 2.6% of the full set was active somewhere.

SMILES | HIF-2a block | KKLEB cytotox | Shn3 3UTR inh | CF NFkB block | Peg3 promoter | Mdm2 MdmX conf | HIF-2a inh conf | HIF-1a counter
COc1ccc(-c2sc3ccc(OC)cc3c2-c2ccc(OCCN3CCOCC3)cc2)cc1 | i | i | i | i | i | nt | nt | nt
COc1ccc(C2c3ccc4ccccc4c3Oc3ncn(CCCN(C)C)c(=N)c32)cc1 (stereo unspecified) | 93.1 | i | i | i | 112.1 | 102.0 | i | 104.6
Cc1cc2nc(Sc3c([N+](=O)[O-])nc(C)n3Cc3ccccc3)[nH]c2cc1C | 52.9 | i | i | i | i | nt | i | i
COc1ccc(-c2cc(-c3ccccc3)c(C#N)c(S(C)(=O)=O)n2)cc1 | 88 | i | i | i | 104 | nt | i | 85
CCOc1ccc(OCc2cccc(C(=O)N3CCCC3)c2)cc1 | i | i | i | i | i | nt | nt | nt
O=c1cc[nH]c2ccc(Cl)cc12 | i | i | i | i | i | nt | nt | nt
FC(F)(F)c1nnc(-c2ccccc2)nc1Sc1ccc(Cl)cc1 | 61.7 | i | 91.7 | i | 73.8 | nt | 48.1 | 91.1
Cc1cccc(-c2nnc(SCCC(=O)N3CCOCC3)o2)c1 | 49.5 | i | i | i | i | nt | 53.0 | i
O=C(O)Cc1ccc(C(=O)c2ccccc2)s1 | i | i | nt | i | i | nt | nt | nt
COc1ccccc1COC(=O)c1ccc(S(=O)(=O)N2CCOCC2)cc1 | i | i | i | i | i | nt | nt | nt
Cc1ccc(Cn2ccsc2=NC(=O)COC(=O)c2ccc(NC(=O)CC#N)cc2)cc1 | i | i | i | i | i | nt | nt | nt
CCC(C)Sc1cccc(-c2nc3ccc(Cl)cn3c2NCc2ccccc2)c1 (stereo unspecified) | i | i | i | i | i | nt | nt | nt
O[C@@H]1[C@@H](O)C=C2CCN3Cc4cc5c(cc4[C@H]1C23)OCO5 (stereo partly specified) | 51.5 | i | i | 57.0 | 63.3 | nt | 40.2 | 103.1
COc1ccc(CCn2c(=O)c3cccnc3n(Cc3cccc([N+](=O)[O-])c3)c2=O)cc1OC | i | i | i | i | i | nt | nt | nt
CCOc1cccc(/C=N/Nc2ccc(S(=O)(=O)N(CC)CC)cn2)c1O | i | i | ? | i | i | 91 | nt | nt
CC(C)c1cccc(O)c(=O)c1 | i | i | i | i | i | 96.7 | nt | nt
COc1cc(C(Nc2ccccn2)c2ccc3ccc(C)nc3c2O)cc(OC)c1O (stereo unspecified) | 93.5 | i | i | 74.0 | 102.1 | 102.5 | nt | nt
CS(=O)c1nc(-c2ccc(Br)cc2)cc(-c2ccccc2)c1C#N (stereo unspecified) | 88 | i | i | i | 106 | nt | i | 98
CCOc1cc(/C=N/N=C2/NC(=O)C(CC(=O)O)S2)ccc1OCc1ccccc1Cl (stereo unspecified) | i | i | i | i | i | nt | nt | nt
Cc1ccc(S(=O)(=O)c2ncccc2[N+](=O)[O-])cc1 | 72.4 | -64.6 | 95.8 | 102.1 | 101.8 | 100.5 | 46.7 | i
Cc1cc2c(c(=O)n1Cc1cccnc1)C(c1cccs1)C(C#N)=C(N)O2 (stereo unspecified) | i | i | i | i | i | nt | nt | nt
COCCOC(=O)c1[nH]c2c(c1C)C(=O)CC(c1ccco1)C2 (stereo unspecified) | i | i | i | i | i | nt | nt | nt
COc1ccccc1N1CCN(c2ccc3c(c2)S(=O)(=O)c2cccc(C(=O)NCc4cccc(F)c4)c2C3=O)CC1 | i | i | i | i | i | nt | nt | nt
CN(C)CC(C(=O)c1ccccc1)c1ccccc1 (stereo unspecified) | 86 | -51 | 95 | 63 | 114 | 103 | i | 96
O=C(O)c1cccc(NC(=S)NC(=O)c2ccc3ccccc3c2)c1 | 73.9 | i | i | i | i | nt | 75.6 | i
COc1ccc2cc1Oc1ccc(cc1)CC1c3c(cc(OC)c4c3Oc3cc5c(cc3O4)CCNC5C2)CCN1C (stereo unspecified) | 53.6 | i | i | i | 102.0 | nt | i | 106.3
